# Measurements as given in publication PMC4336329 (PLoS ONE, 2015).
# Out of some 310,000 compounds screened, about 14,000 (4.5%) showed an effect of 50% or more. The effect is printed as a negative number. What follows is part of a selection rich in strong results, with near analogues and random picks from the rest.
# Molecular target: human ether-à-go-go-related gene (hERG) potassium channel (human, UniProt Q12809)
# Assay: primary screen, population patch clamp on CHO cells stably expressing hERG; higher = less effect of the substance
# 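Also: peak tail current of the secondary pulse compared with the same well before compound.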
# human ether-à-go-go-related gene (hERG) potassium channel, sequence (Q12809 whole entry, looked up): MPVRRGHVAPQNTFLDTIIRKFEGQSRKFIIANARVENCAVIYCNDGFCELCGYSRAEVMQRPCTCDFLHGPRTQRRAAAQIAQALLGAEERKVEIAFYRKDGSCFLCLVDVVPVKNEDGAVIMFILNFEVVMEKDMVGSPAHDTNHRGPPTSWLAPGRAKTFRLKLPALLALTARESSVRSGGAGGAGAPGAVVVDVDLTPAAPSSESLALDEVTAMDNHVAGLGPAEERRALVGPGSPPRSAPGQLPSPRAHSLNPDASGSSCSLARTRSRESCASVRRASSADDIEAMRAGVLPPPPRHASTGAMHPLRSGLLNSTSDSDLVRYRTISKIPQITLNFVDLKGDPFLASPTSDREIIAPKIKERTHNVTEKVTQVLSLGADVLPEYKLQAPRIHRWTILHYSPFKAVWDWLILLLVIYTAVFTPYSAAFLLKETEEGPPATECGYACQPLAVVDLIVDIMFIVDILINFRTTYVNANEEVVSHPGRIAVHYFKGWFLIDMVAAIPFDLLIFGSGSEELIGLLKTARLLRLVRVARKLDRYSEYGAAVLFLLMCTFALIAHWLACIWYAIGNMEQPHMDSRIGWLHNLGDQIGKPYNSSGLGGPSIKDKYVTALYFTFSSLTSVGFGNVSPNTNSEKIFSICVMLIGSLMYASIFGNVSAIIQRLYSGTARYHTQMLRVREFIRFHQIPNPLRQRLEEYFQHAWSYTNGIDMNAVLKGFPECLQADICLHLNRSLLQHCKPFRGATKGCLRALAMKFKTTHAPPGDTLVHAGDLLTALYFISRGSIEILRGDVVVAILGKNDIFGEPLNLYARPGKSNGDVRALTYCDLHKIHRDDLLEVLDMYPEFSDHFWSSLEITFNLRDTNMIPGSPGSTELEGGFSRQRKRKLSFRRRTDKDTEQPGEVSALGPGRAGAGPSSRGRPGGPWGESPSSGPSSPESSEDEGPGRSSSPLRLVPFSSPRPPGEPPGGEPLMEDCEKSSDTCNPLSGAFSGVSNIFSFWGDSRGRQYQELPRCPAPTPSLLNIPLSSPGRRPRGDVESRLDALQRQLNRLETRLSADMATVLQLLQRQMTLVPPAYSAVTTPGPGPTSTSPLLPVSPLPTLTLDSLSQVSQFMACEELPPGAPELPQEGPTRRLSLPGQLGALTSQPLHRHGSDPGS
row,Compound,"hERG current change (%, negative = inhibition) at 10uM"
1,CN1CCN(CCCNC(=O)c2ccc(Cn3c(=S)[nH]c4ccc(Br)cc4c3=O)cc2)CC1,17.4%
2,O=C(Nc1cccc(C(=O)N2CCN(Cc3ccccc3)CC2)c1)c1ccccc1,-16.7%
3,Cc1ccc(CNC(=O)c2ccccc2NC(=O)CN2CCN(C)CC2)cc1,-59.2%
4,O=C(Nc1ccnn1C1CCN(C2CCCC2)CC1)c1ccccc1,1.61%
5,COC(=O)CCC(C)N1CCC(Oc2ccc(C(=O)N3CCCC3)cc2)CC1 (centres unmarked),-11%
6,CCN(CCCNC(=O)CC1Oc2ccc(C)cc2NC1=O)Cc1ccccc1 (centres unmarked),-61.5%
7,Cc1nc2ccc([N+](=O)[O-])cc2[nH]1,7.21%
8,CCOC(=O)C1CCN(CC(=O)Nc2c(C(=O)OC)[nH]c3ccc(Cl)cc23)CC1,-15%
9,Cc1ccc(CN2CCN(CC(C)C)C(CCO)C2)s1 (centres unmarked),-21.5%
10,Cc1ccc(S(=O)(=O)/C(C#N)=C/c2c(N3CC(C)OC(C)C3)nc3ccccn3c2=O)cc1 (centres unmarked),-46.3%
11,COC(=O)c1cscc1NC(C)=O,20.7%
12,CCCc1cnc(NCCNCC(O)COc2ccc(Cl)c(Cl)c2)nc1 (centres unmarked),-71.2%
13,O=C(Oc1ccc(/C=N/Nc2ccccc2)cc1)c1ccccc1,15.4%
14,COc1ccc(N2CCN(C(C)C(=O)Nc3nnc(C)s3)CC2)cc1.Cl (centres unmarked),-1.41%
15,COC(=O)C1=C(C(=O)OC)[N+]2=C3N(C(=O)NC2(C)C)[C@H](CO)C[C@@]32c3ccccc3N(Cc3ccccc3)[C@@H]12,-11.2%
16,CC1CCc2c(sc(NC(=O)c3ccccc3C(=O)O)c2C#N)C1 (centres unmarked),-0.906%
17,CCN(c1ccccc1)S(=O)(=O)c1ccc(Cl)c(NC(=O)CN2CCCCCC2)c1.O=C(O)C(=O)O,10.1%
18,O=C(/C=C/c1ccco1)Nc1cccc2cccnc12,-1.87%
19,COc1ccccc1CNC(=O)CN1CCC(n2cnc3cc(F)ccc32)CC1,-66%
20,COc1ccc(OC)c(Nc2nc(NCCO)c3ccccc3n2)c1.Cl,-44.4%
21,COc1ccc(OC)c(Nc2ccc(Nc3cc(OC)ccc3OC)nn2)c1,-2.07%
22,O=C(c1ccc(CS(=O)Cc2ccc(Cl)cc2)o1)N1CCN(c2ccccc2)CC1 (centres unmarked),-51.8%

row,Compound,"hERG current change (%, negative = inhibition) at 10uM"
1,CCC(Oc1ccccc1)C(=O)Nc1ccccc1N1CCCCC1 (centres unmarked),5.6%
2,CN(C(=O)C1CCC(=O)N(CCc2ccc(Cl)cc2)C1)C1CCOCC1 (centres unmarked),10.7%
3,S=c1[nH]nc(COc2ccccc2)n1/N=C/c1ccncc1,7.06%
4,CN(C(=O)c1ccccc1C(=O)OCC(=O)Nc1ccccc1)c1ccccc1,0.655%
5,COc1ccc(C2=NOC(C(=O)N3CCOCC3)C2)cc1OC (centres unmarked),11.6%
6,Cc1ccc(NC(=O)NNC(=O)C2CC(c3cccnc3)=NO2)cc1 (centres unmarked),4.19%
7,Cc1ccc(OCC(O)CN2CCN(CC(O)COc3ccc(C)cc3)CC2)cc1 (centres unmarked),-63.9%
8,COC(=O)c1ccc(OC(=O)CCS(=O)(=O)c2ccc(C)cc2)cc1,-16.4%
9,Cc1c(CCO)c(=O)n(C)n1C(=O)c1ccc(F)cc1,2.6%
10,Cn1c(O)c(N=NC(=O)c2ccccc2O)c2ccccc21,13.6%
11,Cc1ccc(C)c(N2CCN(C(=O)CCCn3ncn4c(cc5occc54)c3=O)CC2)c1,-63.4%
12,Cc1cccc(N2CCN(C(=O)c3cc(S(=O)(=O)N(C)C)ccc3N3CCCC3)CC2)c1C,-12.3%
13,CSc1ccc(C(=O)C2CCCN(Cc3cccn3-c3cccnc3)C2)cc1 (centres unmarked),-65.1%
14,O=C(NCCCNC(=O)C(F)(F)C(F)F)C(F)(F)C(F)F,6.91%
15,CC(C)c1ccc(CN2CCC(C(=O)NCc3cccnc3)CC2)cc1.O=C(O)C(=O)O,-52.1%
16,OC(CN1CCN(C(c2ccccc2)c2ccccc2)CC1)c1ccc(Br)cc1 (centres unmarked),-28.8%
17,N#Cc1cnn2c(-c3ccccc3)ccnc12,2.49%
18,COCCn1c(-c2ccccc2F)n[nH]c1=S,21.5%
19,Nc1cc(C(=O)OCC(=O)c2ccc(CC(=O)N3CCOCC3)s2)ccc1Cl,-27.8%
20,Cc1ccc(C(=O)CCC(=O)Nc2ccccc2C)cc1C,15%
21,CCOc1ccc(-c2cc(C(=O)N3CCN(c4ccccn4)CC3)c3ccccc3n2)cc1,2.79%
22,COc1ccc(CSc2n[nH]c(C)n2)cc1[N+](=O)[O-],26.2%

row,Compound,"hERG current change (%, negative = inhibition) at 10uM"
1,Cc1cc(C(=O)Nc2ccc(Nc3ccccc3)cc2)ccc1[N+](=O)[O-],17.3%
2,Cc1cc(C(=O)N/N=C/c2c[nH]c3ccccc23)c(C)o1,-27.4%
3,O=C(/C=C/c1ccc(Cl)cc1)NC1CC2CCC1C2 (centres unmarked),-53.1%
4,Cc1ccc(CSCC(=O)N2CCN(c3ccccc3)CC2)cc1,-9.06%
5,Cc1nc(N2CCOCC2)c2c(C)c(C(=O)Nc3ccc(C(F)(F)F)cc3)sc2n1,-34.9%
6,COc1ccc2c(c1)[nH]c1c(C)nccc12.Cl,-28%
7,O=C(c1cc2ccccc2s1)N1CCN(c2ccccn2)CC1,-11.5%
8,Cc1ccccc1NC(=O)CN1C(=O)NC(C)(c2ccc3c(c2)OCO3)C1=O (centres unmarked),9.53%
9,O=C(CSc1nnc(-c2ccco2)n1Cc1ccccc1)NCc1ccccc1,-51.8%
10,N#CC(Sc1ccccn1)c1ccc(Cl)cc1 (centres unmarked),-18.2%
11,Cc1ccc(NC(=O)c2cc([N+](=O)[O-])ccc2NCc2cccnc2)cc1Cl,-41.7%
12,Cc1ccc(CNc2ccc3c(c2)ncn3C(C)C)cc1,-78.3%
13,CCOC(=O)CSc1ccc2nnc(-c3cccs3)n2n1,-51.2%
14,O=C(CN1CCC(NC(=O)Nc2ccccc2)CC1)Nc1cccc([N+](=O)[O-])c1,-40.6%
15,CC(C)Cn1c(NCCN(C)C)nc2c1c(=O)[nH]c(=O)n2C,10.1%
16,Cc1cc(CN(C)C(=O)c2ccc(OC3CCN(CCc4ccccc4)CC3)cc2)on1,-74.1%
17,Cc1cccc(OCCn2c(=O)sc3ccccc32)c1,-3.38%
18,Cc1noc(C(=O)N2CCN(c3ccccc3)CC2)c1Cl,6.13%
19,CN1CCN(C(=O)CCN2C(=O)/C(=C/c3cccc(Br)c3)SC2=S)CC1,11.4%
20,CN1C(=O)C(C)(C)c2cc(S(=O)(=O)N3CCCC(C(=O)NCc4ccc(Cl)cc4)C3)ccc21 (centres unmarked),-8.2%
21,CCOC(=O)C(C(=O)OCC)N(C#N)c1nc(OC)nc(N(C)C)n1,-4.52%
22,COc1ccc(CN2CCC(CO)(Cc3ccccc3C(F)(F)F)CC2)c(F)c1,-67.3%

row,Compound,"hERG current change (%, negative = inhibition) at 10uM"
1,Cc1ccc(S(=O)(=O)N(Cc2ccccc2)c2ccccc2C(=O)N2CCCCC2)cc1,-28.6%
2,Cc1cc(C)c(OCC(=O)Nc2cccc(NC(=O)c3ccco3)c2)c(Br)c1,1.79%
3,CC1CCCN(CCCOc2ccc([N+](=O)[O-])cc2)C1.O=C(O)C(=O)O (centres unmarked),-74.7%
4,O=C1c2ccccc2N(Cc2ccc(Cl)cc2)C2=NCCN12,-13.5%
5,COc1ccc(-n2nc(C(=O)NCC(=O)NCCCN3CCC(C)CC3)c3ccccc3c2=O)cc1Cl,-74.2%
6,Cc1cccc(NC(=O)CSc2nc(=O)n(CCCN3CCOCC3)c3c2CCCC3)c1,-42.4%
7,COc1ccc(OC)c(Nc2cc(C)c3ccccc3n2)c1,2%
8,CCOc1cc2[nH]c(=S)n(C3CCN(Cc4ccccc4)CC3)c(=O)c2cc1OCC,17.6%
9,COc1cc(C(=S)N2CCCC2)ccc1O,18.6%
10,O=C(CCC1CCCN(C(=O)c2ccncc2)C1)NCc1ccc(F)c(F)c1 (centres unmarked),-1.99%
11,CN1CC(C(=O)c2ccc(Cl)cc2)C(c2ccccc2)C1 (centres unmarked),-31.8%
12,NC(=O)NC(CC(=O)NCCc1ccc(S(N)(=O)=O)cc1)c1ccccc1Cl (centres unmarked),6.81%
13,COc1cc(/C=N\NC(=O)c2ccc(Cn3cc(Br)c([N+](=O)[O-])n3)o2)cc(OC)c1O,-11.9%
14,COc1ccc(C2c3c(oc4ccc(Cl)cc4c3=O)C(=O)N2CCN2CCOCC2)cc1 (centres unmarked),-81.2%
15,Cl.O=c1c(-c2ccccc2)coc2c(CN3CCCCC3)c(O)ccc12,14.6%
16,NC(=S)Nc1cc(Cl)cc(Cl)c1,17.1%
17,Cc1nc2c(o1)CCc1ccccc1C2N1CCN(C)CC1.O=C([O-])/C=C\C(=O)[O-] (centres unmarked),12.4%
18,O=C(NCc1cccnc1)c1cc2nc(-c3ccc4c(c3)OCO4)cc(C(F)(F)F)n2n1,3.07%
19,O=C(OCn1nnc2ccccc2c1=O)c1ccc2c(=O)n3c(nc2c1)CCC3,-7.06%
20,COc1ccc(OCc2cc(C(=O)O)c(C)o2)cc1,2.69%
